Glioma ERSR ind: ER stress response induction in glioma. AID 602332. U87-MG GRP78 promoter luciferase reporter, 16 h. actives 0.02% (n = 420,000). Potency, µM, most hits filed as activators; note: series mostly up to about 76 µM; nearly all actives have a fitted effect of over 35% in size
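ERSR induction read as luciferase luminescence (Bright-Glo, 10 min at room temperature) in stably transfected human U87-MG glioma cells exposed to compounds for 16 h, using GRP78 as sensor.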
12-LOX inh: inhibitors of human 12S-lipoxygenase ALOX12. purified 12hLO, xylenol orange hydroperoxide absorbance. P18054. Potency, µM (doses to about 108 µM), most hits filed as inhibitors. actives 1.1% (n = 580,000)
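Purified human 12hLO at 150 nM in 25 mM Hepes, 0.01% Triton X-100, pH 7.0, preincubated 15 min at room temperature with compound. Reaction started with 40 uM arachidonic acid, 30 min at room temperature. Hydroperoxide measured by Fe-xylenol orange, 573/405 nm absorbance ratio.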
VDR inh: vitamin D3 receptor (human) inhibition; P11473; VDR-SRC2-3 peptide fluorescence polarization, 2 h; Potency, µM, actives largely listed as inhibitors; actives 0.93% (n = 400,000); AID 504847
Target sequence (P11473 whole entry, looked up): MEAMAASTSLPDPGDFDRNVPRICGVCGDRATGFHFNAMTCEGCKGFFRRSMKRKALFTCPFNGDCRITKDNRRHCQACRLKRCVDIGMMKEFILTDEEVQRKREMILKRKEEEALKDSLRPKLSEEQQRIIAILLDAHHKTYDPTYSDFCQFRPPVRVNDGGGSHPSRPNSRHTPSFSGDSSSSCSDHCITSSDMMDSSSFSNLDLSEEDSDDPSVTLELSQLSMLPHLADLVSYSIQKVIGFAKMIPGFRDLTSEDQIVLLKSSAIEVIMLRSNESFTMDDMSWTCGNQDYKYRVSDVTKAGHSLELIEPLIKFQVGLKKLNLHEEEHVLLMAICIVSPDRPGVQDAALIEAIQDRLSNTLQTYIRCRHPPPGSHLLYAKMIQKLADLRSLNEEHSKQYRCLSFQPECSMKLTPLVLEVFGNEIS
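Measured by FP: displacement of SRC2-3 coactivator peptide from VDR by library compounds, following a two-hour ambient incubation.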
G9a block: blocks human histone lysine methyltransferase G9a; Q96KQ7; G9a H3K9 monomethylation, AlphaScreen, 2 h; Potency, µM (doses to about 102 µM), hits mostly inhibitors; actives 8.8% (n = 350,000); note: nearly all actives have a fitted effect of over 75% in size
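Enzyme 20 nM + cpd, 15 min RT; add b-H3K9 pep 500 nM / SAM 20 uM; 2 h RT; anti-H3K9me1 Ab 0.5 ug/mL + SA donor / anti-rabbit acceptor beads 20 ug/mL each, 10 min; AlphaScreen read.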
Sfp PPTase inh: Sfp phosphopantetheinyl transferase inhibition. Q9F4F7. Biochemical Sfp PPTase activity, qHTS. Potency, µM, hits mostly inhibitors. actives 3.5% (n = 310,000);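 note: the enzyme is Sfp with the accession as filed and its product quenches rhodamine fluorescence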
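Fluorescence-quenching assay: 15 nM Sfp-PPTase preincubated 15 min at room temperature with compound, then 5 uM rhodamine-CoA and 12.5 uM BHQ-2-labelled YbbR peptide added. Fluorescence (ex 525/em 598 nm) read at start and after 30 min; difference gives rate.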
Hits are given with their value; ! = not active in a repeat; [ ] = dose if it differs, or a comment. Many of the other results were omitted from the sample, so hits are more common in it than they were. Calls come from the whole dose curve; as a rule, active = well fitted curve in the direction sought with a large enough effect; inconclusive = small, poorly fitted or top-dose-only effect, or another doubt; inactive = no such curve, though single readings can be large; an effect the other way counts as inactive or inconclusive.

For Cc1nc2ccc3[nH]c(C)c(C)c3c2s1 the results were 12-LOX inh inactive.
For Cc1ccccc1CN1CCN(C(=O)c2ccco2)CC1 the results were Glioma ERSR ind inactive, 12-LOX inh inactive, VDR inh inactive, G9a block 11µM and Sfp PPTase inh inconclusive.
For C(=N\Nc1ccc2nncn2n1)/c1ccccn1 the results were Glioma ERSR ind inactive, 12-LOX inh inactive, VDR inh inactive, G9a block inactive and Sfp PPTase inh 32µM.
For Oc1c(CN2CCCCC2)cc(Br)c2cccnc12 the results were Glioma ERSR ind inconclusive, 12-LOX inh 5.6µM, VDR inh inactive, G9a block inconclusive and Sfp PPTase inh 45µM.
For C=C1CCC(O)C/C1=C\C=C1/CCCC2(C)C1CCC2C(C)/C=C/C(C)C(C)C (centres undefined) the results were Glioma ERSR ind inactive and Sfp PPTase inh inactive.
For NCCCCC(=O)O the results were Glioma ERSR ind inactive, 12-LOX inh inactive, VDR inh inactive, G9a block inactive and Sfp PPTase inh inactive.
For O=C(COC(=O)c1ccc(-c2ccc([N+](=O)[O-])cc2)o1)NC(=O)NC1CCCCC1 the results were Glioma ERSR ind inactive, 12-LOX inh inactive, VDR inh inactive, G9a block 40µM and Sfp PPTase inh inconclusive.
Screening O=Nc1c(-c2ccccc2)cc2ccccn12 returned Glioma ERSR ind inactive, 12-LOX inh inactive, VDR inh inactive, G9a block 39.8µM and Sfp PPTase inh inactive.
CN(C)c1ccc(NC(=O)c2cn(-c3ccccc3)nc2-c2cccs2)cc1 was read as Glioma ERSR ind inactive, 12-LOX inh inconclusive, VDR inh inactive, G9a block 10µM and Sfp PPTase inh inactive.
Screening Cc1cc(NC(=O)CCN2CCN(C/C=C/c3ccccc3)CC2)ccc1Br returned Glioma ERSR ind inactive, 12-LOX inh 6.3µM, VDR inh inactive, G9a block inactive[0.501 µM] and Sfp PPTase inh inconclusive.
COc1ccc(CCNC(=O)c2c(Nc3ccccc3C)sc(C(=O)c3ccccc3)c2N)cc1OC was read as Glioma ERSR ind inactive, 12-LOX inh inactive, VDR inh inactive and G9a block 8.9µM.
`COc1ccc2[nH]cc(CCNc3cc(-c4cccnc4)ncn3)c2c1` gave Glioma ERSR ind inactive, 12-LOX inh 32µM, VDR inh inconclusive, G9a block inactive[0.501 µM] and Sfp PPTase inh inconclusive.
For CCOC(=O)C1CCCCN1Cc1ccc(F)cc1 (centres undefined) the results were Glioma ERSR ind inactive, 12-LOX inh inconclusive, VDR inh inactive, G9a block 10µM and Sfp PPTase inh inactive.
Screening Cc1c(Cl)cccc1NC(=O)c1nn(C)c(=O)c2ccccc12 returned 12-LOX inh inactive.
COc1ccc(-c2c(NC(=O)c3ccccc3)oc3ccccc3c2=O)cc1 was read as 12-LOX inh inactive.
`Cc1ccc(-n2c(Cc3cccn3C)nnc2SCC(=O)N2CCN(c3ccccc3)CC2)cc1` gave Glioma ERSR ind inactive, 12-LOX inh inactive, VDR inh inactive, G9a block inconclusive and Sfp PPTase inh inactive.
For O=C(NCc1cccnc1)c1ccccc1NS(=O)(=O)c1ccc2[nH]c(=O)[nH]c2c1 the results were 12-LOX inh inactive.
Screening CN(C)[C@@H]1CN(Cc2cc(F)c(F)c(F)c2)CC[C@@H]1CNC(=O)C1CC1 returned 12-LOX inh inactive.
Screening COc1ccc2c(c1)-c1nc(NC(=O)c3cc(Cl)ccc3OC)sc1CC2 returned Glioma ERSR ind inactive, 12-LOX inh inactive, VDR inh inactive and G9a block 20µM.
For Cc1ccc(-c2ccc(SCC(=O)c3ccccc3)nn2)cc1 the results were Glioma ERSR ind inactive, 12-LOX inh inactive, VDR inh inactive, G9a block 35µM and Sfp PPTase inh inactive.
For Cc1cc(C)c2nc(N3CCCN(C(=O)c4ccco4)CC3)c(C#N)cc2c1 the results were Glioma ERSR ind inactive, 12-LOX inh inconclusive, VDR inh 79.4µM, G9a block inconclusive and Sfp PPTase inh 44.7µM.
Screening CCN(C(=O)c1occc1C)C1CC1 returned 12-LOX inh inactive.
COc1cc(C)ccc1OCCOc1cc(C)ccc1Cl was read as Glioma ERSR ind inactive, 12-LOX inh inactive, VDR inh inactive, G9a block inconclusive and Sfp PPTase inh inactive.
Screening CC1=C(C(=O)O)N2C(=O)C(NC(=O)c3ccn(C)n3)C2SC1 (centres undefined) returned Glioma ERSR ind inactive, 12-LOX inh inactive, VDR inh inactive, G9a block inconclusive and Sfp PPTase inh 22.4µM.
For COc1ccc(CC(=O)Nc2sccc2C#N)cc1S(=O)(=O)N1CCOCC1 the results were Glioma ERSR ind inactive, 12-LOX inh inactive, VDR inh inactive and G9a block 40µM.
COc1ccc(CNCCc2ccc(Cl)cc2)cc1OCc1ccccc1 was read as Glioma ERSR ind inactive, VDR inh inactive, G9a block 10µM and Sfp PPTase inh inactive.
Screening Cc1cnc(C(=O)OCc2cccc(C(F)(F)F)c2)cn1 returned 12-LOX inh inactive.
`COc1ccc(C2Cn3nnc(C(=O)N4CCN(C(=O)c5sccc5C)CC4)c3CO2)cc1` (centres undefined) gave 12-LOX inh inactive.
For COc1ccc(CN2CCN(CC(=O)Nc3ccccc3C(=O)NC3CCCC3)CC2)cc1 the results were 12-LOX inh inactive.
O=C(O)c1cccc(NC(=S)NC(=O)C(c2ccccc2)c2ccccc2)c1 was read as Glioma ERSR ind inactive, 12-LOX inh 28µM, VDR inh inactive, G9a block inactive and Sfp PPTase inh inactive.
For COc1ccc(N2CCN(S(=O)(=O)/C=C/c3ccccc3)CC2)cc1 the results were Glioma ERSR ind inactive, 12-LOX inh inactive, VDR inh inactive, G9a block inactive and Sfp PPTase inh inactive.
`CCOc1ccc(NC(=O)CN2C(=O)/C(=C3\SC(=S)N(C4CCS(=O)(=O)C4)C3=O)c3ccccc32)cc1` (centres undefined) gave Glioma ERSR ind inactive, 12-LOX inh inactive, VDR inh inactive, G9a block inconclusive and Sfp PPTase inh 56µM.
Cn1ccnc1SCC(=O)Nc1cccc2ccccc12 was read as Glioma ERSR ind inactive, 12-LOX inh inactive, VDR inh inactive, G9a block inactive[12.7 µM] and Sfp PPTase inh inactive.
Screening Cc1ccc2oc3c(c(=O)c2c1)C(c1cccs1)N(CCCN(C)C)C3=O (centres undefined) returned Glioma ERSR ind inactive, VDR inh inactive, G9a block 39.8µM and Sfp PPTase inh inconclusive.
Screening Cc1cc(=O)oc2cc(OCC(=O)N3CCc4sccc4C3C)ccc12 (centres undefined) returned 12-LOX inh inactive.
For CCOC(=O)C1CCCN(CC(=O)c2ccc(F)cc2)C1 (centres undefined) the results were Glioma ERSR ind inactive, 12-LOX inh inconclusive, VDR inh inactive, G9a block inconclusive and Sfp PPTase inh 50µM.
CC1CCC(=NNc2ccc(C(F)(F)F)cc2[N+](=O)[O-])CC1 (centres undefined) was read as Glioma ERSR ind inactive, 12-LOX inh inactive, VDR inh inactive, G9a block 3.5µM and Sfp PPTase inh inactive.

Source: PubChem BioAssay
